Data reported in the supplement of paper PMC11732987, “Enantioselective OTUD7B fragment discovery through chemoproteomics screening and high-throughput optimisation” (Communications Chemistry, 2025).

Tests used:
Assay in all cases: log2 ratio of Biotin-Ahx-Ub-VS probe labelling (fragment/DMSO); higher = less target engagement (more negative = stronger competition), active = hit call of the paper (q ≤ 0.05, log2 ratio ≤ -1)
Conditions in all cases: compound concentration: 200 uM; treatment time: 3 h
USP19 = target: T1, USP19 (UniProt O94966)
T1 sequence (whole entry): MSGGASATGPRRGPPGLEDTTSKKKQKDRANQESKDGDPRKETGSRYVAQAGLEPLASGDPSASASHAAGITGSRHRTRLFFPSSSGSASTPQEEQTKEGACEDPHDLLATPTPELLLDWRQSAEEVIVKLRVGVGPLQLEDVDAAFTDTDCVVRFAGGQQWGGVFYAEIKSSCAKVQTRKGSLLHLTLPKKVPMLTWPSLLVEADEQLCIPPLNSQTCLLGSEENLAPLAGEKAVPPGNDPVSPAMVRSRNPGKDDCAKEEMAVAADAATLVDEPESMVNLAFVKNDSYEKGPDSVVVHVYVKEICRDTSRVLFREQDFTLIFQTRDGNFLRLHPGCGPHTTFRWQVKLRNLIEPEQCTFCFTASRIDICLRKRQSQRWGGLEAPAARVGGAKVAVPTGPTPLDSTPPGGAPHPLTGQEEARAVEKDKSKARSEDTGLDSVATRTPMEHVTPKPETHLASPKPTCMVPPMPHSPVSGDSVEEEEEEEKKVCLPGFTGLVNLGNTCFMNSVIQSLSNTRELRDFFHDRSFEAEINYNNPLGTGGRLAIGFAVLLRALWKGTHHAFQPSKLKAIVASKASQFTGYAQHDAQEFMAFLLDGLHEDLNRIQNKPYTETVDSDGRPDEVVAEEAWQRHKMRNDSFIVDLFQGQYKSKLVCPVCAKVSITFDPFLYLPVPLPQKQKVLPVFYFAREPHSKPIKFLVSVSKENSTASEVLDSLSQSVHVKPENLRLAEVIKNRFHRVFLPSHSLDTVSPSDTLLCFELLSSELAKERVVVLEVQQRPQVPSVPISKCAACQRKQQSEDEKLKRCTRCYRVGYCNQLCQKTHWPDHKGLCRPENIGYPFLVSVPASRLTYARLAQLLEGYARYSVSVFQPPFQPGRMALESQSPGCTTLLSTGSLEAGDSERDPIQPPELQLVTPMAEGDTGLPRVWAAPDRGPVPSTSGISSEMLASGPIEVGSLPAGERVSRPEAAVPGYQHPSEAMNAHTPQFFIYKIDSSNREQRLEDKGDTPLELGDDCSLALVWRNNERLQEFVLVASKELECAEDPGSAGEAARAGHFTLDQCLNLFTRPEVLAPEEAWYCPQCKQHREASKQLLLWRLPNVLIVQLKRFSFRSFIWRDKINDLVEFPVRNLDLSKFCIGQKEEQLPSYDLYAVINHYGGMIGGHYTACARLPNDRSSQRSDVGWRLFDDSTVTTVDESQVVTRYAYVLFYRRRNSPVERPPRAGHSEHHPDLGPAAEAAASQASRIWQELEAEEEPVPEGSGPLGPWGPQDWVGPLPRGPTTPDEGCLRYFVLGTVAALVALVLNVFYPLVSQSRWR
In short: (§1)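 Triplicate samples of HEK293T lysate, 495 µg each, received fragment at 200 µM or vehicle for 3 h, followed by Biotin-Ahx-Ub-VS (0.5 µM final) for 1 h. After NeutrAvidin enrichment of labelled DUBs and LysC/trypsin digestion, peptides were run by diaPASEF LC-MS/MS. The values are average log2 fragment/vehicle ratios from global-median-normalised Spectronaut label-free quantities, tested by unpaired t-test on proteins having ≥2 unique peptides.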

USP22 = target: T2, USP22 (UniProt Q9UPT9)
T2 sequence (whole entry): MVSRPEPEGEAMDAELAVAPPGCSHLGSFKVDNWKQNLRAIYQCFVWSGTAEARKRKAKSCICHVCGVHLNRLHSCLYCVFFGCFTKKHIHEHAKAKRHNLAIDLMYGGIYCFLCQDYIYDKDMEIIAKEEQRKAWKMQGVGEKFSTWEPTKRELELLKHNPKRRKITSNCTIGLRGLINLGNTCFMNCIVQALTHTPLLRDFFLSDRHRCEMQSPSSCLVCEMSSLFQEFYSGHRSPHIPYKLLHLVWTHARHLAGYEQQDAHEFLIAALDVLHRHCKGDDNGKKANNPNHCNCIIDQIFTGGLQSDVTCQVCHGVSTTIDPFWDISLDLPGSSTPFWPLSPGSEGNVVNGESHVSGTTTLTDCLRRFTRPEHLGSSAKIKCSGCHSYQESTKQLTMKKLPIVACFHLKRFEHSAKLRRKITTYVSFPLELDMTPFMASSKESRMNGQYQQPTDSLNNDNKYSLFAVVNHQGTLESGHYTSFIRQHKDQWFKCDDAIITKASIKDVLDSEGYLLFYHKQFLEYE
In short: as §1

USP24 = USP24 (UniProt Q9UPU5)
Chain of USP24 (Q9UPU5 whole entry): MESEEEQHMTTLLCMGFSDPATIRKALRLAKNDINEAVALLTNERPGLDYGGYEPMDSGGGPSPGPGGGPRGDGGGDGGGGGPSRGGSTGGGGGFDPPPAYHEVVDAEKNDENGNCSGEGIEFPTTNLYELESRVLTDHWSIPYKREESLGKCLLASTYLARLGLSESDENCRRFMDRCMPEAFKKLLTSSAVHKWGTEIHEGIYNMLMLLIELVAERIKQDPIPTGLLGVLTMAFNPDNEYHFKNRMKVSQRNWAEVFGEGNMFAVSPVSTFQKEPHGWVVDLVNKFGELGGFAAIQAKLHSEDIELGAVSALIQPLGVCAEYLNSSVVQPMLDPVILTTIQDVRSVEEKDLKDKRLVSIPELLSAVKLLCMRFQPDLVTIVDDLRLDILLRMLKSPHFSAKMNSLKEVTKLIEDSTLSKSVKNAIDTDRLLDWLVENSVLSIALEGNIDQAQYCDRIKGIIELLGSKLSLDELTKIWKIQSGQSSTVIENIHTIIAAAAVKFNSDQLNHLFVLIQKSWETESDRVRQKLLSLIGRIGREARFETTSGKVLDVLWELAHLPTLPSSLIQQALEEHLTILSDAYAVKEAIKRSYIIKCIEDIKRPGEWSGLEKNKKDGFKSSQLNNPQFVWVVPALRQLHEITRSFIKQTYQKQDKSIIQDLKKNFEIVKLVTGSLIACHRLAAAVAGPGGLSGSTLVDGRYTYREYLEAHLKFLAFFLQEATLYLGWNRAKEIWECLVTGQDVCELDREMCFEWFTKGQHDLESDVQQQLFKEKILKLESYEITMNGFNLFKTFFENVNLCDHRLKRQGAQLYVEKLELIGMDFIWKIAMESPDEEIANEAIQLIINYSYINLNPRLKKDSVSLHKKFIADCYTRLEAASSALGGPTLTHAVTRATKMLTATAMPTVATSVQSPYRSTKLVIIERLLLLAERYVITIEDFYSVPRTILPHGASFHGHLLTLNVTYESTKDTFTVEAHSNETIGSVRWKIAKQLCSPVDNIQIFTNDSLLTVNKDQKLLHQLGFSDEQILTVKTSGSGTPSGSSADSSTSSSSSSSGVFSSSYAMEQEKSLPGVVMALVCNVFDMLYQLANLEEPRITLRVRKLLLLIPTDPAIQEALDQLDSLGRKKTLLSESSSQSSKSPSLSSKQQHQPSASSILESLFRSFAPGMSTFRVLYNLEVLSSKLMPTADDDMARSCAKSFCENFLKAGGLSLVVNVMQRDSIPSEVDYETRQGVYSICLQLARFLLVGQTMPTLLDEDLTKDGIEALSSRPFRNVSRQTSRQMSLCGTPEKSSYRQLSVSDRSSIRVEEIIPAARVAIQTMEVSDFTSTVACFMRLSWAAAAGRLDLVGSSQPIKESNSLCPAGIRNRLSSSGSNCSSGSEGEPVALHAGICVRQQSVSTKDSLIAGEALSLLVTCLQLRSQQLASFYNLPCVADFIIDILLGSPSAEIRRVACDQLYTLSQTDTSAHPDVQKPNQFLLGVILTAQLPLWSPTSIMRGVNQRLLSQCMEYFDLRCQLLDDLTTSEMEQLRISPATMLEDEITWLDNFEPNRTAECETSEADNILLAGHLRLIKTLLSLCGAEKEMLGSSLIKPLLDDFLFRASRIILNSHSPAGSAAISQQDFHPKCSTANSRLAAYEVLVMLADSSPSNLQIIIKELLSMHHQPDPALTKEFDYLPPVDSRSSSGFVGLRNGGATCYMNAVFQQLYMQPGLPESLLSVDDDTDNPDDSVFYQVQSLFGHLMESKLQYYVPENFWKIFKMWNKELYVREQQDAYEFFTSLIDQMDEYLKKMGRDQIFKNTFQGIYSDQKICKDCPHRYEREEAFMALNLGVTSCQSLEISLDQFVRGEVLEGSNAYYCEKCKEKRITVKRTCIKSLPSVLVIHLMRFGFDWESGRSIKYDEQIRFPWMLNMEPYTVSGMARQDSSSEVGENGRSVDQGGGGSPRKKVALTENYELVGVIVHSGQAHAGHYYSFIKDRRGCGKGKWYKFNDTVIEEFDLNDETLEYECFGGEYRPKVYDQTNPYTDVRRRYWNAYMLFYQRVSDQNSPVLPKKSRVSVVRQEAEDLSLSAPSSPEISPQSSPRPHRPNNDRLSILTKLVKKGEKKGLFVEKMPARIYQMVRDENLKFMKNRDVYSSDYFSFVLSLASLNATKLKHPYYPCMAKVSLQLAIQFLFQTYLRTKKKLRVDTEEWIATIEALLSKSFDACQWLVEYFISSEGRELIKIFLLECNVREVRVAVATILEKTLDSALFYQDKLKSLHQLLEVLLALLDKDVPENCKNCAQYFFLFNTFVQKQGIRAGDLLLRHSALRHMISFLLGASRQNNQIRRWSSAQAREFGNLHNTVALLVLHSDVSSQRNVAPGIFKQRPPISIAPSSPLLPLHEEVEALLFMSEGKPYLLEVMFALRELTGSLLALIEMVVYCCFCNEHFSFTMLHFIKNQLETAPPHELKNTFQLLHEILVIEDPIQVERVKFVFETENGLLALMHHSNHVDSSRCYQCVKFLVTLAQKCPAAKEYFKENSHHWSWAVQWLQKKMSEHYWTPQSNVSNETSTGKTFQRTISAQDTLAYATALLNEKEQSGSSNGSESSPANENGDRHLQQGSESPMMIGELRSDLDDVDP
In short: as §1

USP25 = target: T3, USP25 (UniProt Q9UHP3)
T3 sequence (whole entry): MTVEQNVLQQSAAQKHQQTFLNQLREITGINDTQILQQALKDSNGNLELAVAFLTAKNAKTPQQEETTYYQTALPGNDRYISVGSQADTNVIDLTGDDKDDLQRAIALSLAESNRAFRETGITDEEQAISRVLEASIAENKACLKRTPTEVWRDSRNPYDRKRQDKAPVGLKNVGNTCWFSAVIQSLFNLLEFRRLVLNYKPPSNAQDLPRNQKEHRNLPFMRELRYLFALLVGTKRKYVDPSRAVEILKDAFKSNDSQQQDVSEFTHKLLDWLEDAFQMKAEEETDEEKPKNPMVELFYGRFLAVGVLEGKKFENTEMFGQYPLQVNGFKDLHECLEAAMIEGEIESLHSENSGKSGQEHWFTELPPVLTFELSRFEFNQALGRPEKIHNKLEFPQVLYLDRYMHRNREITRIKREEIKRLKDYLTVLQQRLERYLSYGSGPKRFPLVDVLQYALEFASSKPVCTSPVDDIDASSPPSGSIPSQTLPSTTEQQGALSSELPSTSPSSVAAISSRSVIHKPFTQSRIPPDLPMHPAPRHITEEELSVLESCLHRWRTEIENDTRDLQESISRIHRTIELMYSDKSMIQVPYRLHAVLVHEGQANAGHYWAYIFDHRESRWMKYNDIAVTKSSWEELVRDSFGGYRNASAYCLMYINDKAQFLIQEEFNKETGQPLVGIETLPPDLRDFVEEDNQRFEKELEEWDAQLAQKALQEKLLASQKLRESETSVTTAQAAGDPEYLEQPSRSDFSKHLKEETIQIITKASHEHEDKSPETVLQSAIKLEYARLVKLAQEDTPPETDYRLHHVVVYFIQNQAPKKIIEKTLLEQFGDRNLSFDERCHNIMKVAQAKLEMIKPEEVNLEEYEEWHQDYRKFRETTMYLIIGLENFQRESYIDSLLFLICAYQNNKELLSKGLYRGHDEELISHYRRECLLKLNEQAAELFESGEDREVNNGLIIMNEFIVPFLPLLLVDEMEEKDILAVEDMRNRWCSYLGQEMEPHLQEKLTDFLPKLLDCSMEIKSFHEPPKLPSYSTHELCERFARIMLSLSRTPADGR
In short: as §1

USP28 = target: T4, USP28 (UniProt Q96RU2)
T4 sequence (whole entry): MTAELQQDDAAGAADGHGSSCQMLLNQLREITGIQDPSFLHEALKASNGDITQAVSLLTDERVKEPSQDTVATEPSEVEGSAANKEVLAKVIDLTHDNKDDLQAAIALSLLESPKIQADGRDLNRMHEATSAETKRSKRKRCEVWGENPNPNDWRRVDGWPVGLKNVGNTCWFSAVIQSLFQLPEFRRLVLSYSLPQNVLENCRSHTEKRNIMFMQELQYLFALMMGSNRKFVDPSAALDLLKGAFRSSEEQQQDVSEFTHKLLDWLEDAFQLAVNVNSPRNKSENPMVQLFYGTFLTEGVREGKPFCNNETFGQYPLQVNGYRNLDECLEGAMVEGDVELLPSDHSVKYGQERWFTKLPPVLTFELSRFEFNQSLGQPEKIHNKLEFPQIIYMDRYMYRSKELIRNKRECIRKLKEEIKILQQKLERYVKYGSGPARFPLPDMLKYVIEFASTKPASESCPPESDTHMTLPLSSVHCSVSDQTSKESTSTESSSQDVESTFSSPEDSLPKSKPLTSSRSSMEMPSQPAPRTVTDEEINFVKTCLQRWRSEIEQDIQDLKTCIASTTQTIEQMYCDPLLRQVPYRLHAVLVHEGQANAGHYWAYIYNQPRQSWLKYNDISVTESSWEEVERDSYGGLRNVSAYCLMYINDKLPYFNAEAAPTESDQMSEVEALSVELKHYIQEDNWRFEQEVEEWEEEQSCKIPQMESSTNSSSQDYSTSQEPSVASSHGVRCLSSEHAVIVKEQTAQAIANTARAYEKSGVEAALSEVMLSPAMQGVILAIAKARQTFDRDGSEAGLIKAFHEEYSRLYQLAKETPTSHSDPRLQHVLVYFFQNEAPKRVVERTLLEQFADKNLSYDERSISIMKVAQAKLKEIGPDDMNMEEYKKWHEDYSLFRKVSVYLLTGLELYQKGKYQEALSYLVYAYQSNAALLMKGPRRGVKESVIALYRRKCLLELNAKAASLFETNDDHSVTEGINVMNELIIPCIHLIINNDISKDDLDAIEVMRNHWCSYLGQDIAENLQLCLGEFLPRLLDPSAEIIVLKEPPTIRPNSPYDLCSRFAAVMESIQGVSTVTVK
In short: as §1

Measured: log2 ratio of Biotin-Ahx-Ub-VS probe labelling

Cl.Cn1cnc2cc(CNC(=O)CCl)ccc21
inactive: USP19 -0.154 | USP22 0.00285 | USP24 -0.0163 | USP25 -0.177 | USP28 -0.154
